Data: publication PMC5540273 (PLoS ONE, 2017)

What follows are molecules tested on JAK2(JH1domain-catalytic). Settings: concentration: 1 μM, replicates: in singlicate; n = 1.
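Further: KINOMEscan kinase panel screen.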

Row | Structure (SMILES) | %Inh [%]
1 | COc1cc(Nc2ncc3c(C)nc(-c4cc5ccccc5[nH]4)n3n2)cc(OC)c1OC [GW869516] | 54
2 | Cl.NC(=O)c1cccc(Nc2nccc(Nc3ccc(Oc4c(Cl)cccc4Cl)c(Cl)c3)n2)c1 [GW659009] | 72
3 | Cl.c1ccc(-c2ccc3c(Nc4ccc5[nH]ccc5c4)ccnc3c2)nc1 [GW440138] | 24
4 | CN1CCN(CCCNc2nccc(-c3c(-c4ccc(F)cc4)nn4cc(C(F)(F)F)ccc34)n2)CC1 [GW621581] | 32
5 | O=C(Nc1n[nH]c2cc(-c3ccoc3)ccc12)C1CC1 [SB-738481] | 18
6 | COc1cccc(C2=C(Nc3ccc(Cl)c(C(=O)O)c3)C(=O)NC2=O)c1 [SB-390769] | 100
7 | COc1cccc(-c2ccc3c(NC(=O)C4CC4)n[nH]c3n2)c1 [SB-710903] | 17
8 | COc1cccc(NC(=O)NC2CCN(c3ccnc(Nc4cc(OC)c(OC)c(OC)c4)n3)C2)c1 (stereo not shown) [GSK1379763] | 88
9 | CN(C)S(=O)(=O)c1cc(-c2ccc3nccc(-c4cccc(S(N)(=O)=O)c4)c3c2)cnc1N [GSK1669921] | 24
10 | Cn1cc(-c2ccc3c(c2)CCN3C(=O)Cc2cccc(F)c2)c2c(N)ncnc21 [GSK2603358] | 17
11 | COc1ccc(CNC(=O)NC2CCN(c3ccnc(Nc4ccc(F)cc4)n3)CC2)cc1 [GSK1379788] | 9
12 | O=C(Nc1cccc(-c2nn3ccccc3c2-c2ccnc(Nc3cccc(F)c3)n2)c1)c1c(F)ccc(F)c1Cl [GSK357952] | 25
13 | Cl.Cl.NCC(NCc1ccc(-c2ccnc3[nH]ccc23)s1)c1ccccc1 (stereo not shown) [GSK1321565] | 96.9
14 | CCc1ccc(-c2ccc3c(c2)-c2c(cnn2C)S(=O)(=O)N3C)cc1 | 2
15 | O=C(O)C(F)(F)F.O=C(O)C(F)(F)F.O=c1[nH]ccc2nc(N[C@@H]3CCCNC3)nc(Nc3ccc(S(=O)(=O)N4CCOCC4)cc3)c12 [GSK2177277] | 98.7
16 | Cc1occc1-c1ncc(OC[C@@H](N)Cc2c[nH]c3ccccc23)cc1-c1ccc2[nH]nc(C)c2c1.O=C(O)C(F)(F)F [GSK682037] | 5
17 | COCCOCCOc1cc2ncc3c4ccc(C#N)cc4[nH]c3c2cc1OC | 11
18 | CN(C)Cc1ccc(-c2ccc3c(Nc4ccc(Oc5ccccn5)cc4)ccnc3c2)o1 [GW567148] | 18
19 | Cc1ccc(C(=O)N2CC[C@@H](O)C2)cc1-n1c(C)cc(OCc2ccc(F)cc2F)c(Br)c1=O | 0
20 | Cn1cc(-c2[nH]c3cc(NC(=O)[C@H](N)C4CCCCC4)cc4c3c2C=NNC4=O)cn1 | 98.7
21 | COc1cc(Nc2nccc(-c3c(-c4cccc(NC(=O)c5c(F)cccc5F)c4)nn4ncccc34)n2)cc(OC)c1OC [GSK327238] | 6
22 | CC(=O)Nc1nc2cnc(Nc3cc(NC(=O)c4cccc(C5(C#N)CC5)c4Cl)ccc3C)nc2s1 | 0
23 | Cc1ccc(C(=O)Nc2ccc(Nc3ccnc4cc(-c5nccs5)ccc34)cc2O)cc1.Cl [GW494702] | 25
24 | Nc1ncc(-c2cccnc2)c2scc(-c3ccc4c(c3)CCN4C(=O)Cc3ccccc3)c12 [GSK683281] | 14

Each molecule was assayed on JAK3(JH1domain-catalytic). Settings: concentration: 1 μM, replicates: in singlicate; n = 1.

Row | Structure (SMILES) | %Inh [%]
25 | COc1ccc(Nc2nccc(N3CCC(NC(=O)Nc4cccc(OC)c4)C3)n2)cc1 (stereo not shown) [GSK1379742] | 0
26 | Cc1ccc(C)c(NC(=O)NC2CCN(c3ccnc(Nc4ccc(F)cc4)n3)C2)c1 (stereo not shown) [GSK1379720] | 0
27 | c1ccc(-c2n[nH]cc2Nc2ccnc3ccccc23)nc1 [GW694077] | 88
28 | COc1cc(Nc2nccc(N3CCC(NC(=O)Nc4cccc(C(C)=O)c4)C3)n2)cc(OC)c1OC (stereo not shown) [GSK1379753] | 0
29 | O=C(Nc1cccc(-c2nn3ncccc3c2-c2ccnc(Nc3ccccc3)n2)c1)c1c(F)cccc1F [GSK198271] | 0
30 | c1ccc(-c2cnc3nccnn23)cc1 [AH20685] | 0
31 | Cl.c1ccc(-c2ccc3c(Nc4ccc5[nH]ncc5c4)ccnc3c2)nc1 [GW440137] | 0
32 | Fc1ccc(-c2ncn(C3CCNCC3)c2-c2ccnc(Oc3ccc(-c4ccccc4)cc3)n2)cc1 [SB-245391] | 41
33 | Clc1ccc(-c2nn3ncccc3c2-c2ccnc(Nc3ccc4c(c3)OCCO4)n2)cc1 [GW829116] | 0
34 | Cc1ccc(F)c(C(=O)Nc2cccc(-c3nn4ccccc4c3-c3ccnc(Nc4cccc(F)c4)n3)c2)c1F [GSK361061] | 0
35 | CNC(=O)c1ccccc1Nc1nc(Nc2ccc(N3CCOCC3)cc2)ncc1Cl.Cl [GSK1576028] | 100
36 | Cc1cccc(Nc2nc(N[C@H]3CCNC3)ncc2C(N)=O)c1.Cl [GSK2197149] | 3
37 | CCn1c(-c2nonc2N)nc2c(C#CC(C)(C)O)nc(OC[C@H](N)c3ccccc3)cc21 [GSK943949] | 4
38 | COc1cc(Nc2ncc3c(C)nc(-c4cc5ccccc5[nH]4)n3n2)cc(OC)c1OC [GW869516] | 11
39 | Cl.NC(=O)c1cccc(Nc2nccc(Nc3ccc(Oc4c(Cl)cccc4Cl)c(Cl)c3)n2)c1 [GW659009] | 0
40 | Cl.c1ccc(-c2ccc3c(Nc4ccc5[nH]ccc5c4)ccnc3c2)nc1 [GW440138] | 0
41 | CN1CCN(CCCNc2nccc(-c3c(-c4ccc(F)cc4)nn4cc(C(F)(F)F)ccc34)n2)CC1 [GW621581] | 0
42 | O=C(Nc1n[nH]c2cc(-c3ccoc3)ccc12)C1CC1 [SB-738481] | 0
43 | COc1cccc(C2=C(Nc3ccc(Cl)c(C(=O)O)c3)C(=O)NC2=O)c1 [SB-390769] | 81

Row | Structure (SMILES) | %Inh [%]
44 | COc1cccc(-c2ccc3c(NC(=O)C4CC4)n[nH]c3n2)c1 [SB-710903] | 0
45 | COc1cccc(NC(=O)NC2CCN(c3ccnc(Nc4cc(OC)c(OC)c(OC)c4)n3)C2)c1 (stereo not shown) [GSK1379763] | 0
46 | CN(C)S(=O)(=O)c1cc(-c2ccc3nccc(-c4cccc(S(N)(=O)=O)c4)c3c2)cnc1N [GSK1669921] | 0
47 | Cn1cc(-c2ccc3c(c2)CCN3C(=O)Cc2cccc(F)c2)c2c(N)ncnc21 [GSK2603358] | 0
48 | COc1ccc(CNC(=O)NC2CCN(c3ccnc(Nc4ccc(F)cc4)n3)CC2)cc1 [GSK1379788] | 0
49 | O=C(Nc1cccc(-c2nn3ccccc3c2-c2ccnc(Nc3cccc(F)c3)n2)c1)c1c(F)ccc(F)c1Cl [GSK357952] | 0
50 | Cl.Cl.NCC(NCc1ccc(-c2ccnc3[nH]ccc23)s1)c1ccccc1 (stereo not shown) [GSK1321565] | 100
51 | CCc1ccc(-c2ccc3c(c2)-c2c(cnn2C)S(=O)(=O)N3C)cc1 | 5
52 | O=C(O)C(F)(F)F.O=C(O)C(F)(F)F.O=c1[nH]ccc2nc(N[C@@H]3CCCNC3)nc(Nc3ccc(S(=O)(=O)N4CCOCC4)cc3)c12 [GSK2177277] | 99.3
53 | Cc1occc1-c1ncc(OC[C@@H](N)Cc2c[nH]c3ccccc23)cc1-c1ccc2[nH]nc(C)c2c1.O=C(O)C(F)(F)F [GSK682037] | 0
54 | COCCOCCOc1cc2ncc3c4ccc(C#N)cc4[nH]c3c2cc1OC | 84
55 | CN(C)Cc1ccc(-c2ccc3c(Nc4ccc(Oc5ccccn5)cc4)ccnc3c2)o1 [GW567148] | 0
56 | Cc1ccc(C(=O)N2CC[C@@H](O)C2)cc1-n1c(C)cc(OCc2ccc(F)cc2F)c(Br)c1=O | 1
57 | Cn1cc(-c2[nH]c3cc(NC(=O)[C@H](N)C4CCCCC4)cc4c3c2C=NNC4=O)cn1 | 99.5
58 | COc1cc(Nc2nccc(-c3c(-c4cccc(NC(=O)c5c(F)cccc5F)c4)nn4ncccc34)n2)cc(OC)c1OC [GSK327238] | 59
59 | CC(=O)Nc1nc2cnc(Nc3cc(NC(=O)c4cccc(C5(C#N)CC5)c4Cl)ccc3C)nc2s1 | 0
60 | Cc1ccc(C(=O)Nc2ccc(Nc3ccnc4cc(-c5nccs5)ccc34)cc2O)cc1.Cl [GW494702] | 0
61 | Nc1ncc(-c2cccnc2)c2scc(-c3ccc4c(c3)CCN4C(=O)Cc3ccccc3)c12 [GSK683281] | 0
